Rab9 promoter act = Rab9 promoter activation | Potency, µM (series often up to 9.22 µM), inactives show at the highest dose activation, negative = inhibition, most hits filed as activators | Huh7 Rab9 promoter-luciferase reporter, luminescence, 24 h | 2.8% of 320,000 active; note: % of control where 0% means no effect; nearly all actives have a fitted effect of over 60% in size
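Cell-based reporter: Huh7 stable for Rab9 promoter-driven luciferase, plated in reduced-serum medium with 10% FBS at 1500 cells/well, compound-treated 24 h at 37 °C, luminescence read after 10 min reagent.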
SMN2 splice enh = increases expression of the SMN2 splice variant. HEK293 SMN2-luciferase splicing reporter, luminescence, 30-36 h. 2.8% of 210,000 active. Potency, µM (titrated, usually from 46.1 µM), for inactives: top-dose activity change, positive = activation, most hits filed as activators; note: % of control where 0% means no effect; nearly all actives have a fitted effect of over 55% in size
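HEK293 cells carry an SMN2 […]–luciferase reporter in which exon 7 inclusion puts luciferase in frame. Cells were plated 10-12 h before compound addition, then incubated 30-36 h at 37C. ONE-Glo luminescence was read; sodium butyrate at 4.5 mM final served as control.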
FLuc modulator = counter-screen for miR-21 project: firefly luciferase inhibitors or activators; P08659; purified FLuc, Km substrates, luminescence inhibition; Potency, µM (titrated, usually from 57.5 µM), for the others: top-dose activity change, negative = inhibition, actives largely listed as inhibitors; 6.9% of 360,000 active; AID 588342;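 note: plate controls were vehicle for no effect and reference inhibitor for full effect; nearly all actives have a fitted effect of over 55% in size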
Target sequence (P08659 whole entry, looked up): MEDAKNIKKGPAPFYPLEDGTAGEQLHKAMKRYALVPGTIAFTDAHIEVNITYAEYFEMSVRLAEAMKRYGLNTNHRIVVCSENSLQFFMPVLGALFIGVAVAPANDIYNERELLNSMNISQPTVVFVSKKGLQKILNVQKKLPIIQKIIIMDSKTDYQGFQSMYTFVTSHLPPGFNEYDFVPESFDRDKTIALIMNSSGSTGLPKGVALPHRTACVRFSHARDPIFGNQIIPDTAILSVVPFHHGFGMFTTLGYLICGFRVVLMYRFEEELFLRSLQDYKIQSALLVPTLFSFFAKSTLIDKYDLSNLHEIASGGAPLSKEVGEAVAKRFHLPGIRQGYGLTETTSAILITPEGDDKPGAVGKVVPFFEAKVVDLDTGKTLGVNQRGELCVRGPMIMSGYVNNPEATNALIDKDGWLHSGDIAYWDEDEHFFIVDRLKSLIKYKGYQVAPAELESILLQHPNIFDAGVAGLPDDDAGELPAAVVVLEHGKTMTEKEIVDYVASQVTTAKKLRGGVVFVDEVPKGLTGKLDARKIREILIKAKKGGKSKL
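Biochemical qHTS of compounds, final roughly 60 µM downward over six points, against 10 nM purified firefly luciferase using Km concentrations of substrates (10 uM D-luciferin, 10 uM ATP) in Tris acetate pH 7.5 buffer; luminescence output.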
p53 reactivator = restores transcriptional activity of mutant p53 | 0.063% of 320,000 active | H1299 p53-A138V BP100-luciferase reporter, luminescence, 24 h | Potency, µM (series often up to 92.2 µM), inactives show at the highest dose activity change, positive = activation, hits mostly activators; note: % of control where 0% means no effect; nearly all actives have a fitted effect of over 45% in size
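p53-null H1299 cells stably carrying temperature-sensitive p53-A138V and a BP100-luciferase reporter were pinned with compounds (4-point, 1:5 series) and held 24 hrs at 37 deg C. Luminescence was read 10 min after detection reagent.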
NPC1 prom act = NPC1 promoter activation; Potency, µM (series often up to 9.22 µM), without a hit: top-dose activation, most hits filed as activators; 2.4% of 320,000 active; AID 485313; Huh7 NPC1 promoter luciferase reporter, 24 h; note: % of control where 0% means no effect; nearly all actives have a fitted effect of over 60% in size
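Luciferase expression driven by the NPC1 promoter was measured in stably transfected Huh7 cells after a 24 h compound incubation, using a luciferase reagent and a luminescence read.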
ELG1 genotox = inducers of genotoxicity in HEK293T ELG1-luciferase cells; Potency, µM (highest dose often 46 µM), inactives show at the highest dose activity change, positive = activation, actives largely listed as activators; AID 504466; HEK293T ELG1-luciferase reporter, luminescence, 16 h; 1.3% of 330,000 active; note: % of control where 0% means no effect; nearly all actives have a fitted effect of over 60% in size
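HEK293T cells expressing luciferase-tagged ELG1 were exposed to compound or DMSO vehicle for 16 hr at 37 °C and 5% CO2. Luciferase activity was then measured with ONE-Glo after 30 min at room temperature.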
* = called active by the depositor; ? = inconclusive; · = no result shown; [ ] = remark or other dose. Shown are actives, neighbours in structure and some others; about 7.3% of the full set was active somewhere. Calls come from the whole dose curve; as a rule, active = well fitted curve in the direction sought with a large enough effect; inconclusive = small, poorly fitted or top-dose-only effect, or another doubt; inactive = no such curve, though single readings can be large; an effect the other way counts as inactive or inconclusive. Potency is the fitted concentration of half-maximal effect.

SMILES	Rab9 promoter act	SMN2 splice enh	FLuc modulator	p53 reactivator	NPC1 prom act	ELG1 genotox
N/C(=N\OC(=O)CCC1CCCC1)c1ccncc1	1.7%[1.84 µM]	2.8%	13.5µM*	-2.6%	-3.9%	8.7%
CCc1ccc2oc(-c3cccc(NC(=O)c4ccc(-c5cccc([N+](=O)[O-])c5)o4)c3)nc2c1	·	?	2.69µM*	·	·	·
O=c1c2ccccc2cnn1CCOc1cccc(Br)c1	?	·	9.53µM*	?	3.55µM*	?
Cc1cc(C)cc(NC(=O)c2ccc3c(c2)nnn3C2CCCC2)c1	·	·	-8.5%	·	·	·
CC1CCN(c2nc3ccc(C(=O)NCc4ccc(Cl)cc4)cc3s2)CC1	·	-57.0%	10.7µM*	·	·	·
O=C(O)c1cc(-c2ccc(C(F)(F)F)cc2)nc2n[nH]c(-c3ccccc3)c12	·	·	3.01µM*	·	·	·
Cc1c(NC(=O)c2ccc3c(c2)OCO3)cccc1-c1nc2ncccc2o1	-0.6%	-25.8%	?	-0.9%	-1.6%	2.6%
COCC(=O)Nc1ccccc1C(=O)Nc1ccc(OC)cc1	2.82µM*	?	0.6%	?	?	?
COC(=O)C1CCN(CC(=O)Nc2ccc3c(c2)OCCO3)CC1	·	·	·	17.0%	·	0.9%
Cc1ccc(N=C2NC(=O)/C(=C/c3cccn3C)S2)c(C)c1	-0.5%	·	-0.3%	0.4%	0.4%	-8.5%
CC1CCN(c2ccc(-c3cccc(NC(=O)C(F)(F)F)c3)nn2)CC1	0.316µM*	·	0.239µM*	-30.7%	?	0.13µM*
Cc1sc(NC(=O)/C=C/c2ccc3c(c2)OCO3)nc1-c1ccccc1	-24.0%	-55.9%	9.53µM*	-16.0%	-20.9%	0.1%
CCn1c(=O)cc(SCC(=O)N2CCOCC2)c2ccccc21	-9.0%	14.1µM*	0.8%	3.9%	-1.4%	?
O=C(N/N=C/c1ccccc1C(=O)O)c1ccccc1Br	16.8%	10.0%	?	0.6%	-0.2%	0.0%
Cc1cc(F)ccc1NC(=O)c1sc2nc(-c3cccs3)ccc2c1N	·	10µM*	2.7%	·	·	·
Cc1ccc(NC2=Nc3ccccc3CS2)cc1	0.316µM*	·	0.477µM*	?	0.316µM*	?
Cc1ccc(OCC(=O)N/N=C/c2cn(C)c3ccccc23)cc1	10.7%	·	10.7µM*	-5.2%	2.8%	3.5%
CCc1nonc1NC(=O)c1oc2ccc(F)cc2c1C	?	0.1%	-1.2%	?	24.2%	9.6%
Cc1cccc(S(=O)(=O)c2cn(Cc3ccccc3)c3cc(N4CCC(C)CC4)c(F)cc3c2=O)c1	·	·	-4.1%	·	·	·
Cc1cc(C)nc(SCC(=O)c2cc3ccccc3oc2=O)n1	-0.8%	-9.2%	-7.7%	9.6%	1.7%	-0.3%
Cc1cccc(-n2nnc(C(=O)NCc3ccc4c(c3)OCO4)c2N)c1	7.0%	5.7%	1.8%	-5.7%	6.7%	-2.8%
O=C(Nc1cccc(C(=O)O)c1)/C(=C\c1ccccc1)NC(=O)c1cccc2ccccc12	-0.1%	·	21.3µM*	4.4%	-4.4%	0.4%
CC(C)COc1ccc(C(=O)Nc2cc(-c3ccccc3)no2)cc1	·	-4.2%	·	·	·	·
c1ccc(CSCc2cn3ccsc3n2)cc1	2.82µM*	12.6µM*	26.9µM*	?	?	16.4µM*
CCOc1ccc(NC(=O)NCc2ccc3c(c2)CCN3C(C)=O)cc1	·	·	-6.1%	·	·	·
O=S(=O)(c1ccccc1)N1CCC[C@@]2(CCN(Cc3cc(C(F)(F)F)cc(C(F)(F)F)c3)C2)C1	·	-20.8%	·	·	·	·
COc1ccc(/C=C(\C#N)c2nc3ccccc3[nH]2)cc1O	?	·	9.53µM*	14.8%	?	?
CCn1c(C)nc2cc(C(=O)N/N=C/c3cccc(O)c3O)ccc21	-13.5%	·	8.49µM*	?	-18.9%	?
